Results reported in PubChem BioAssay AID1159580 (chemical genetic matrix, 2015).
Among all 5,500 compounds or so, about 2,000 (36%) were called active. Not shown: some 18% with an inconclusive outcome. Rule as the data show it: active = normalized growth mostly below about 0.91 (no sharp cut-off); inconclusive = no clear call, values can overlap the other calls; inactive = mostly above about 0.92. The list shows a part of the results.

Assay: chemical genetic growth profiling, strain panel (AID 1159580);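 also: tested at 20 µM; growth read once vehicle control cultures reached saturation at 30 °C; 1 = growth at the plate median or of vehicle wells; lower values mean less growth of the strain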
Conditions: growth OD
[1] = S. cerevisiae deletion strains, locus YDL101C, strain DUN1, active compounds read low
[2] = S. cerevisiae deletion strains, locus YHR030C, strain SLT2, active compounds read low

Measured: normalized growth

O=C(COC(=O)c1ccccc1C(=O)c1ccccc1)c1ccccc1
inactive: S. cerevisiae deletion strains, locus YAL013W, strain DEP1, active compounds read low 0.984 | S. cerevisiae deletion strains, locus YBR229C, strain ROT2, active compounds read low 0.988 | [1] 0.97 | S. cerevisiae deletion strains, locus YDR150W, strain NUM1, active compounds read low 0.969 | S. cerevisiae deletion strains, locus YEL061C, strain CIN8, active compounds read low 0.989 | S. cerevisiae deletion strains, locus YGR078C, strain PAC10, active compounds read low 0.98 | S. cerevisiae deletion strains, locus YGR229C, strain SMI1, active compounds read low 0.993 | [2] 0.861 | S. cerevisiae deletion strains, locus YHR087W, strain rtc3, active compounds read low 0.98 | S. cerevisiae deletion strains, locus YJR043C, strain POL32, active compounds read low 0.979 | S. cerevisiae deletion strains, locus YJR075W, strain HOC1, active compounds read low 0.957 | S. cerevisiae deletion strains, locus YKL190W, strain CNB1, active compounds read low 0.998 | S. cerevisiae deletion strains, locus YLR039C, strain RIC1, active compounds read low 0.912 | S. cerevisiae deletion strains, locus YLR058C, strain SHM2 (second series), active compounds read low 0.984 | S. cerevisiae deletion strains, locus YLR085C, strain ARP6, active compounds read low 0.936 | S. cerevisiae deletion strains, locus YLR262C, strain YPT6, active compounds read low 0.933 | S. cerevisiae deletion strains, locus YML094W, strain GIM5, active compounds read low 0.99 | S. cerevisiae deletion strains, locus YMR219W, strain ESC1, active compounds read low 0.978 | S. cerevisiae deletion strains, locus YMR263W, strain SAP30, active compounds read low 0.902 | S. cerevisiae deletion strains, locus YNL153C, strain GIM3, active compounds read low 0.99 | S. cerevisiae deletion strains, locus YNL298W, strain CLA4 (second series), active compounds read low 0.971 | S. cerevisiae deletion strains, locus YNL322C, strain KRE1, active compounds read low 0.989 | S. cerevisiae deletion strains, locus YNR030W, strain Alg12, active compounds read low 0.975 | S. cerevisiae deletion strains, locus YPL055C, strain LGE1, active compounds read low 0.979 | S. cerevisiae deletion strains, locus YPL241C, strain CIN2, active compounds read low 0.95 | S. cerevisiae deletion strains, locus YPR135W, strain CTF4, active compounds read low 0.868 | S. cerevisiae strains, strain wild type, active compounds read low 1

C/C(=N/NC(=O)c1ccc(C(C)(C)C)cc1)c1ccccc1O
inactive: S. cerevisiae deletion strains, locus YAR019C, strain CDC15, active compounds read low 0.985 | S. cerevisiae deletion strains, locus YBL105C, strain PKC1, active compounds read low 0.979 | S. cerevisiae deletion strains, locus YBR135W, strain CKS1, active compounds read low 0.969 | S. cerevisiae deletion strains, locus YBR136W, strain MEC1, active compounds read low 0.979 | S. cerevisiae deletion strains, locus YBR160W, strain CDC28, active compounds read low 0.98 | S. cerevisiae deletion strains, locus YDL017W, strain CDC7, active compounds read low 0.979 | S. cerevisiae deletion strains, locus YDL028C, strain MPS1, active compounds read low 0.974 | [1] 0.963 | S. cerevisiae deletion strains, locus YDL108W, strain KIN28, active compounds read low 0.972 | S. cerevisiae deletion strains, locus YDL132W, strain cdc53, active compounds read low 0.98 | S. cerevisiae deletion strains, locus YDL214C, strain PRR2, active compounds read low 0.976 | S. cerevisiae deletion strains, locus YDR052C, strain DBF4, active compounds read low 0.979 | S. cerevisiae deletion strains, locus YDR054C, strain cdc34, active compounds read low 0.978 | S. cerevisiae deletion strains, locus YDR226W, strain ADK1, active compounds read low 0.971 | S. cerevisiae deletion strains, locus YDR477W, strain SNF1, active compounds read low 0.985 | S. cerevisiae deletion strains, locus YER123W, strain YCK3, active compounds read low 0.97 | S. cerevisiae deletion strains, locus YER133W, strain GLC7, active compounds read low 0.979 | S. cerevisiae deletion strains, locus YFL009W, strain cdc4, active compounds read low 0.977 | S. cerevisiae deletion strains, locus YFL029C, strain CAK1, active compounds read low 0.974 | S. cerevisiae deletion strains, locus YFR003C, strain YPI1, active compounds read low 0.979 | S. cerevisiae deletion strains, locus YFR019W, strain FAB1, active compounds read low 1.01 | S. cerevisiae deletion strains, locus YFR028C, strain CDC14, active compounds read low 0.981 | S. cerevisiae deletion strains, locus YGR040W, strain KSS1, active compounds read low 0.994 | S. cerevisiae deletion strains, locus YGR052W, strain FMP48, active compounds read low 1 | S. cerevisiae deletion strains, locus YGR092W, strain DBF2, active compounds read low 0.934 | [2] 0.876 | S. cerevisiae deletion strains, locus YHR079C, strain IRE1, active compounds read low 0.952 | S. cerevisiae deletion strains, locus YHR082C, strain KSP1, active compounds read low 1.07 | S. cerevisiae deletion strains, locus YHR205W, strain SCH9, active compounds read low 0.995 | S. cerevisiae deletion strains, locus YIL147C, strain SLN1, active compounds read low 0.976 | S. cerevisiae deletion strains, locus YJL095W, strain BCK1, active compounds read low 0.972 | S. cerevisiae deletion strains, locus YJL128C, strain PBS2, active compounds read low 0.939 | S. cerevisiae deletion strains, locus YJL157C, strain FAR1, active compounds read low 0.981 | S. cerevisiae deletion strains, locus YJR016C, strain ILV3, active compounds read low 0.987 | S. cerevisiae deletion strains, locus YJR066W, strain TOR1 (second series), active compounds read low 0.969 | S. cerevisiae deletion strains, locus YJR066W, strain TOR1, active compounds read low 1.05 | S. cerevisiae deletion strains, locus YKL048C, strain ELM1, active compounds read low 0.985 | S. cerevisiae deletion strains, locus YKL067W, strain YNK1, active compounds read low 0.966 | S. cerevisiae deletion strains, locus YKL101W, strain HSL1, active compounds read low 0.987 | S. cerevisiae deletion strains, locus YKL193C, strain SDS22, active compounds read low 0.988 | S. cerevisiae deletion strains, locus YKL203C, strain TOR2, active compounds read low 1.01 | S. cerevisiae deletion strains, locus YLR133W, strain CKI1, active compounds read low 0.988 | S. cerevisiae deletion strains, locus YLR403W, strain SFP1, active compounds read low 1 | S. cerevisiae deletion strains, locus YML070W, strain DAK1, active compounds read low 0.964 | S. cerevisiae deletion strains, locus YMR001C, strain CDC5, active compounds read low 0.978 | S. cerevisiae deletion strains, locus YMR205C, strain PFK2 (second series), active compounds read low 0.981 | S. cerevisiae deletion strains, locus YMR277W, strain FCP1, active compounds read low 0.98 | S. cerevisiae deletion strains, locus YNL006W, strain LST8, active compounds read low 0.976 | S. cerevisiae deletion strains, locus YNL020C, strain ARK1, active compounds read low 1.01 | S. cerevisiae deletion strains, locus YNL161W, strain CBK1, active compounds read low 0.983 | S. cerevisiae deletion strains, locus YNL183C, strain NPR1, active compounds read low 1.01 | S. cerevisiae deletion strains, locus YNL207W, strain RIO2, active compounds read low 0.969 | S. cerevisiae deletion strains, locus YNL222W, strain SSU72, active compounds read low 0.976 | S. cerevisiae deletion strains, locus YNL307C, strain MCK1 (second series), active compounds read low 1.01 | S. cerevisiae deletion strains, locus YOL078W, strain AVO1, active compounds read low 0.986 | S. cerevisiae deletion strains, locus YOL136C, strain PFK27, active compounds read low 0.977 | S. cerevisiae deletion strains, locus YOR061W, strain CKA2, active compounds read low 0.995 | S. cerevisiae deletion strains, locus YOR119C, strain RIO1, active compounds read low 1.05 | S. cerevisiae deletion strains, locus YOR231W, strain MKK1, active compounds read low 0.952 | S. cerevisiae deletion strains, locus YOR329C, strain SCD5, active compounds read low 0.975 | S. cerevisiae deletion strains, locus YPL031C, strain PHO85, active compounds read low 0.979 | S. cerevisiae deletion strains, locus YPL153C, strain RAD53, active compounds read low 0.981 | S. cerevisiae deletion strains, locus YPL204W, strain HRR25, active compounds read low 0.967 | S. cerevisiae deletion strains, locus YPL209C, strain IPL1, active compounds read low 0.977 | S. cerevisiae deletion strains, locus YPR025C, strain CCL1, active compounds read low 0.971 | S. cerevisiae deletion strains, locus YPR106W, strain ISR1, active compounds read low 0.986 | S. cerevisiae deletion strains, locus YPR111W, strain DBF20, active compounds read low 0.972 | S. cerevisiae deletion strains, strain NNK1, active compounds read low 0.966 | S. cerevisiae deletion strains, strain TSCII, active compounds read low 0.981
active: S. cerevisiae deletion strains, locus YLR113W, strain HOG1, active compounds read low 0.779 | S. cerevisiae deletion strains, locus YPL256C, strain CLN2, active compounds read low 0.808
